The supplement of paper PMC11732987, “Enantioselective OTUD7B fragment discovery through chemoproteomics screening and high-throughput optimisation” (Communications Chemistry, 2025)

Assays:
Experiment in all cases: log2 ratio of Biotin-Ahx-Ub-VS probe labelling (fragment/DMSO); higher = less target engagement (more negative = stronger competition), active = hit call of the paper (q ≤ 0.05, log2 ratio ≤ -1)
Conditions in all cases: compound concentration: 200 uM; treatment time: 3 h
[1] = molecular target: USP9X (UniProt Q93008)
Chain of USP9X (Q93008 whole entry, the tested form may be a part): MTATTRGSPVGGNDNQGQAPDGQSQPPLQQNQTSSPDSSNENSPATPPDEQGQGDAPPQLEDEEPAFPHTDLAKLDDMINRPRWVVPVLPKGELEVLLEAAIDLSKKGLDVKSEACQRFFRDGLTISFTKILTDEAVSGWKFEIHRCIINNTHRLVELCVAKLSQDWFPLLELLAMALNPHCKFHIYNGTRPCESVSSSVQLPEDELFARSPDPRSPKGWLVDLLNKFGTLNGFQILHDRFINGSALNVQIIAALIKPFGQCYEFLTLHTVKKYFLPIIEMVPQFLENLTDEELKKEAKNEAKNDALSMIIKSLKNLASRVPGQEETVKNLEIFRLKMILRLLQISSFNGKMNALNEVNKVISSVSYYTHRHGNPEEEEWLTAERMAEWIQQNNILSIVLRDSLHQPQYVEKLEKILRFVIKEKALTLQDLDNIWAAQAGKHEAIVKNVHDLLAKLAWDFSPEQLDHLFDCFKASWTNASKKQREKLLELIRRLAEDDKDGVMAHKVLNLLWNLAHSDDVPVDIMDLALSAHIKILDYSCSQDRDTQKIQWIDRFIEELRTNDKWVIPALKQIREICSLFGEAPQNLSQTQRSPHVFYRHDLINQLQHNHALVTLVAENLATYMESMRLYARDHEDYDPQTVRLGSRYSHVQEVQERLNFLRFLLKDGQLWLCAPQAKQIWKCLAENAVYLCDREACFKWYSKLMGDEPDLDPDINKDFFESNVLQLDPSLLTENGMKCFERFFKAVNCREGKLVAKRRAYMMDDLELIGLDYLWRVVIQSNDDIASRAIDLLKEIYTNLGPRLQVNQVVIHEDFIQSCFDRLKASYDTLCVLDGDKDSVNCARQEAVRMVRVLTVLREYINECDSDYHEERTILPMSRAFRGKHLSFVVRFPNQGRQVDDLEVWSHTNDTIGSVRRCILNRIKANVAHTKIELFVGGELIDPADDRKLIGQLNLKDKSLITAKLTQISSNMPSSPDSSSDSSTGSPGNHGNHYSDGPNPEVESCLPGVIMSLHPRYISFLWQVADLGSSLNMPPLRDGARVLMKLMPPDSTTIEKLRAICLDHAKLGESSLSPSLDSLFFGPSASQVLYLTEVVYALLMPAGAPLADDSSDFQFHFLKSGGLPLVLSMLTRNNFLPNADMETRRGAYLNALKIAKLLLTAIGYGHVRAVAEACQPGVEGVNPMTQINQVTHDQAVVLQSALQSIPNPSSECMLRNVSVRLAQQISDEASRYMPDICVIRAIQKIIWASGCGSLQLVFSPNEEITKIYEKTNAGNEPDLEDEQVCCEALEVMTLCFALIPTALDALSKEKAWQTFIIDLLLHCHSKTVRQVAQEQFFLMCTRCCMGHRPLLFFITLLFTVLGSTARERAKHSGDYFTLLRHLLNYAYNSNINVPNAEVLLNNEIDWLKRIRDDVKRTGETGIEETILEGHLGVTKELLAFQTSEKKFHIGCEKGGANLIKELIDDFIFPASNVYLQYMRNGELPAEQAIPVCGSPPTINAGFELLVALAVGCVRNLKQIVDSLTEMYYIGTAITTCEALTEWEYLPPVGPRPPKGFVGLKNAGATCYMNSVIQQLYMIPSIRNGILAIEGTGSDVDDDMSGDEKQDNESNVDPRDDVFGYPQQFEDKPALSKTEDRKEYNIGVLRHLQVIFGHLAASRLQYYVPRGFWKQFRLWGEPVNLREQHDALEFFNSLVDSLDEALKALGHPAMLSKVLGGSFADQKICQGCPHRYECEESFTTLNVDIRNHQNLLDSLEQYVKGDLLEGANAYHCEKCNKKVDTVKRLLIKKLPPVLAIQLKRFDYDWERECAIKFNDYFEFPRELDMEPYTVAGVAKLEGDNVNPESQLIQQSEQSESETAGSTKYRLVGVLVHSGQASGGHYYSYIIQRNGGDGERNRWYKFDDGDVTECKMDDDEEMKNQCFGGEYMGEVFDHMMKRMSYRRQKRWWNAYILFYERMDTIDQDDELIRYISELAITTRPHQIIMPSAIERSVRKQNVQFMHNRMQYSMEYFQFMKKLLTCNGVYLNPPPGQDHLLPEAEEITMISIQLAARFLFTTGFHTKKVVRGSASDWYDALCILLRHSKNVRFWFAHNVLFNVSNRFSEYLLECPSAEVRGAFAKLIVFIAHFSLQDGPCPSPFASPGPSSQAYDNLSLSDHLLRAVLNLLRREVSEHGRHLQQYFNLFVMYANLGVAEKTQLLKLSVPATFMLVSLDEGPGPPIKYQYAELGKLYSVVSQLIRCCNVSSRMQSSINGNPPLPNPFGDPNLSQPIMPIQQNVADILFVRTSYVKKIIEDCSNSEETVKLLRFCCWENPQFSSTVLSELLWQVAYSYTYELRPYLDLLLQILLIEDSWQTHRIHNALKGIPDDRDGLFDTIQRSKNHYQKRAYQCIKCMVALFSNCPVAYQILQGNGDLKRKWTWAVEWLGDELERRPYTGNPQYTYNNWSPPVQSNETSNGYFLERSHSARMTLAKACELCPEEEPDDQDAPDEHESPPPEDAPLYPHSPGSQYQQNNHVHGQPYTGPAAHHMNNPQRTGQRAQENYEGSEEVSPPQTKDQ
Summary of the method: (§1)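 HEK293T lysate (495 µg per sample, in Tris/CHAPS/IGEPAL buffer with protease inhibitors) was exposed in triplicate for 3 h to fragment at 200 µM or to vehicle, then to Biotin-Ahx-Ub-VS at 0.5 µM final for 1 h. Labelled DUBs were enriched on NeutrAvidin, digested with LysC and trypsin, and analysed by diaPASEF LC-MS/MS. Spectronaut label-free quantities were normalised to the global median, and values are average log2 ratios of fragment over vehicle from an unpaired t-test. Only proteins with ≥2 unique peptides were used.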

[2] = molecular target: UniProt O00487
Chain of UniProt O00487 (O00487 whole entry): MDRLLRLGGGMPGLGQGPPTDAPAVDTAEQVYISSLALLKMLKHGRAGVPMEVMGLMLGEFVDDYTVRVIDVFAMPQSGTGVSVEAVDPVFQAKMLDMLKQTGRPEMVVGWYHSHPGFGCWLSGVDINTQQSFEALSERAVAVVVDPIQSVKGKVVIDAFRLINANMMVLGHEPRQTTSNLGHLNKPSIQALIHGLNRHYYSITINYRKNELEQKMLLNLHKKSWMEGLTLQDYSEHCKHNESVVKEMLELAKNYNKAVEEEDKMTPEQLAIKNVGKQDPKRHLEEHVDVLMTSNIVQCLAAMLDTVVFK
Summary of the method: as §1

[3] = molecular target: UniProt O00507
Summary of the method: as §1

[4] = molecular target: UniProt P51784
Chain of UniProt P51784 (P51784 whole entry): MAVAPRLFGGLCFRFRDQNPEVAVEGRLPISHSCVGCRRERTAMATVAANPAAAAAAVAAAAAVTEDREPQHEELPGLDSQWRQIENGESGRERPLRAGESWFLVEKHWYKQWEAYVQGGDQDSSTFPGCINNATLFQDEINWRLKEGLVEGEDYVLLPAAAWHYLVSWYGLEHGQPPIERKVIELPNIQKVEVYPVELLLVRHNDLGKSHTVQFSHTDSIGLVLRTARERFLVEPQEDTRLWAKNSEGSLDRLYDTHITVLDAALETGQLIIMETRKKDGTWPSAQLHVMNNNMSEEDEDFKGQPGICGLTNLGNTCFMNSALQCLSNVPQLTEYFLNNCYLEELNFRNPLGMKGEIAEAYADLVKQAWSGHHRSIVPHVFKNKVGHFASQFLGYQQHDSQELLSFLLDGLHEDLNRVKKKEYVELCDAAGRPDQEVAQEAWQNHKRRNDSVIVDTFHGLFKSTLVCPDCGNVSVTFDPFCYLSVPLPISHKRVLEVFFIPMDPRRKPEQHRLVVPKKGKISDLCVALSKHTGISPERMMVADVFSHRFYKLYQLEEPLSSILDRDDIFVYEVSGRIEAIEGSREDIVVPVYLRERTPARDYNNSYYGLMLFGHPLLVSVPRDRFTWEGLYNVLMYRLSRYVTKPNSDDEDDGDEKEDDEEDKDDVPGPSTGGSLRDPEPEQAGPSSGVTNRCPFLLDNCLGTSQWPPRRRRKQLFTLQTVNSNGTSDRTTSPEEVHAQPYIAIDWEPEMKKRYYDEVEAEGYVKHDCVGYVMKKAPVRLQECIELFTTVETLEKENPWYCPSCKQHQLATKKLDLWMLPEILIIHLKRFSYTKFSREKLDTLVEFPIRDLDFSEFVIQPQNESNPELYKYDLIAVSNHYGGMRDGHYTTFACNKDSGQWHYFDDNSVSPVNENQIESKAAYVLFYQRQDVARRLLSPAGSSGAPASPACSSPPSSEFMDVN
Summary of the method: as §1

[5] = molecular target: T1, UniProt Q5T2D3
T1 sequence (whole entry): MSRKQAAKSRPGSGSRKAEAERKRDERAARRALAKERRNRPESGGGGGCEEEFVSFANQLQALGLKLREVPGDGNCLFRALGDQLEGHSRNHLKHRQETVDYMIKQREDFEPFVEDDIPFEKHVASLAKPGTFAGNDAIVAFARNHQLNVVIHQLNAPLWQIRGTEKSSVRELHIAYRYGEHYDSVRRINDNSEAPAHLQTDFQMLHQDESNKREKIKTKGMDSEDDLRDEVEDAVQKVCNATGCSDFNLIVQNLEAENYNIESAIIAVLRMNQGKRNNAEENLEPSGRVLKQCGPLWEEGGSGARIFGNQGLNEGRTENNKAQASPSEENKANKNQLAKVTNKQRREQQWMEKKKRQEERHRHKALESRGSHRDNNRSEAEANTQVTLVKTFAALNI
Summary of the method: as §1

[6] = molecular target: T2, UniProt Q8TE49
T2 sequence (whole entry): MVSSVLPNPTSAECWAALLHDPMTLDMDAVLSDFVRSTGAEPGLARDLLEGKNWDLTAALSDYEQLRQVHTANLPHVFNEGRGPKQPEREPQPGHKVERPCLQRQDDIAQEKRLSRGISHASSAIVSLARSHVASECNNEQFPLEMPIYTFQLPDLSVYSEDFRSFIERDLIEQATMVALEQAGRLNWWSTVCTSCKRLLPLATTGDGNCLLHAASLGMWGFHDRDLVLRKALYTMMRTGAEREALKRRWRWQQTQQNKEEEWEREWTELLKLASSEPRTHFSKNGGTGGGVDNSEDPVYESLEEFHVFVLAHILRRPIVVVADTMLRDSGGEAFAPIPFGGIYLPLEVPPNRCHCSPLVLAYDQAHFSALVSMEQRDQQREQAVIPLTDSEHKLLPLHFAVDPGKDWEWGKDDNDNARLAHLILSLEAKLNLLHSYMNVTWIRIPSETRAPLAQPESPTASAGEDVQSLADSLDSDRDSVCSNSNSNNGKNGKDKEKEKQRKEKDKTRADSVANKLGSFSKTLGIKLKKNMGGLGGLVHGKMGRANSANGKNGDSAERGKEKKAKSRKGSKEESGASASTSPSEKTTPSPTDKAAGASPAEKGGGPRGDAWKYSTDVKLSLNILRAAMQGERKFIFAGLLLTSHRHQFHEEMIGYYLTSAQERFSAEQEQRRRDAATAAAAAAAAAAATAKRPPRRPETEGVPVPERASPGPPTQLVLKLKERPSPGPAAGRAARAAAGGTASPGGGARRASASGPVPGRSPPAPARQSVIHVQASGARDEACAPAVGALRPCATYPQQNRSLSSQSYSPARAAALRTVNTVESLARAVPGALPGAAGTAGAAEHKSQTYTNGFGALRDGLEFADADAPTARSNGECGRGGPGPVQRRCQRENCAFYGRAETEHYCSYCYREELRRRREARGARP
Summary of the method: as §1

[7] = molecular target: T3, UniProt Q9P2H5
T3 sequence (whole entry): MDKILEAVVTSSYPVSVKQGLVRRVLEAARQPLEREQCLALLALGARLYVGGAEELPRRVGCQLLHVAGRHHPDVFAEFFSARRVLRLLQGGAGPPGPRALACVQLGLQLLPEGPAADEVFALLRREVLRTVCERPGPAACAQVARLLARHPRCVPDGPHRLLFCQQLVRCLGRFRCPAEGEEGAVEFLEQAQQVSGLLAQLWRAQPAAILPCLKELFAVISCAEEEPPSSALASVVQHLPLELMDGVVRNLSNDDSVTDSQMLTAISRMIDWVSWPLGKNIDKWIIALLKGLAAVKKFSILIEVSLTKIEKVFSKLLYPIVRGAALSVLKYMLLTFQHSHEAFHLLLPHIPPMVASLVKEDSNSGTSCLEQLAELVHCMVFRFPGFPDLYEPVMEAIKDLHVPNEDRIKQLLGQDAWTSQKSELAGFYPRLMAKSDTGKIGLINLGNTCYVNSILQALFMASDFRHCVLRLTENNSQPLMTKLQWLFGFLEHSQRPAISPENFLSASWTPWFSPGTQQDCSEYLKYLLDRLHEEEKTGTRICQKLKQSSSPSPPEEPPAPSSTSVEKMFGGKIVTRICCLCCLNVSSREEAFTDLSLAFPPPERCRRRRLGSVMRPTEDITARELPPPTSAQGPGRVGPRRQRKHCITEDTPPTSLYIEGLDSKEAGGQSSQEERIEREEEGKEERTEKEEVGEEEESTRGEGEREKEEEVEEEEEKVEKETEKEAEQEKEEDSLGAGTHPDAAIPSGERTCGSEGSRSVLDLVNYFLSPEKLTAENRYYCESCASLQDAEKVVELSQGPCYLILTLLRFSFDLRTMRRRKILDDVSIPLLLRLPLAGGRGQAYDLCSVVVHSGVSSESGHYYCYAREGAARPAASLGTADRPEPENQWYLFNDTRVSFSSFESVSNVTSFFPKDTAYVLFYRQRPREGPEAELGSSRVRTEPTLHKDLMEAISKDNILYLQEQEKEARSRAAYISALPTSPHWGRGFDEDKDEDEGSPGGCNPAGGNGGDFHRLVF
Summary of the method: as §1

[8] = molecular target: T4, UniProt Q9UGI0
T4 sequence (whole entry): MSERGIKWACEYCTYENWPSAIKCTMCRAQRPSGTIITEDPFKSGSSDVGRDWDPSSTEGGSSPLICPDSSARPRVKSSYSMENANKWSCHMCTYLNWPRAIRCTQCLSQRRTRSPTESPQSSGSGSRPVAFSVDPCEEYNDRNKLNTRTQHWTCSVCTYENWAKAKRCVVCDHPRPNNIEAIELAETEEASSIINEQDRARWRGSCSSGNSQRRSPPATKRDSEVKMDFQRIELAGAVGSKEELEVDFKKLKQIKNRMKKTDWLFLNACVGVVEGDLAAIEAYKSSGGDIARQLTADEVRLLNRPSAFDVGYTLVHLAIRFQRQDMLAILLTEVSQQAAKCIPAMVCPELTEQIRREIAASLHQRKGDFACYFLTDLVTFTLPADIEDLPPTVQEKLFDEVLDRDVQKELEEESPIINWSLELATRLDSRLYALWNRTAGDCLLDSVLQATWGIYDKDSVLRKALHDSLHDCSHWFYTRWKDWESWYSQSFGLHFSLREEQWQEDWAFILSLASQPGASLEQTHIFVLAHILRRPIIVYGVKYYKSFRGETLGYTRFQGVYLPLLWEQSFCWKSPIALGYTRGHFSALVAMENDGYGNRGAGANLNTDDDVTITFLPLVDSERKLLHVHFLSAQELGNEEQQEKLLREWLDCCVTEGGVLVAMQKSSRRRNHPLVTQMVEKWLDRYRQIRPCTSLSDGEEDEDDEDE
Summary of the method: as §1

[9] = molecular target: T5, YOD1 (UniProt Q5VVQ6)
T5 sequence (whole entry): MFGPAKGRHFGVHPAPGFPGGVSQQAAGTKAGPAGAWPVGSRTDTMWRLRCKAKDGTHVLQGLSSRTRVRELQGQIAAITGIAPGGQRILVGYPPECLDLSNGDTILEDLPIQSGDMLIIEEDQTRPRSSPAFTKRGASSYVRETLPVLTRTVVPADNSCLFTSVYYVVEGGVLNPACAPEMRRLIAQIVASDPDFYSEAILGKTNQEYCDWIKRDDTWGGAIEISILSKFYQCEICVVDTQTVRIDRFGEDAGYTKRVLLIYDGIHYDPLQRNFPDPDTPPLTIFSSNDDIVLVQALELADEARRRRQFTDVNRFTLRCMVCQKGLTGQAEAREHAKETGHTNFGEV
Summary of the method: as §1

Measured: log2 ratio of Biotin-Ahx-Ub-VS probe labelling

O=C(CCl)Nc1ccc(N2CCCC2=O)cc1
inactive: [1] 0.00968 | [2] -0.0936 | [3] -0.208 | [4] 0.297 | [5] 0.165 | [6] 0.0701 | [7] 0.00543 | [8] -0.752 | [9] 0.137
